Assay outcomes as filed in PubChem BioAssay.
hgDAF-12 ag – agonists of H. glycines DAF-12 nuclear receptor | HEK293 GAL4-hgDAF12 UAS-luciferase reporter, agonist luminescence; normalized to butyrate control | activation, % at 6.8 µM | 370,000 compounds, 1.8% hits;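 active means activation above a cutoff set at the mean of all screened compounds plus 3 SD, cut at about 10% in these data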
hcDAF12 agonist – activators of H. contortus DAF-12 nuclear receptor; HEK293 hcDAF-12 lit1-tk-luc reporter, luminescence; 0% DMSO, 100% Δ7-dafachronic acid; 370,000 compounds, 1.4% hits; activation, % at 6.8 µM; AID 652067;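 active means activation above the mean of all tested compounds plus 3 SD, cut at about 5.5% in these data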
DAX1 inh-1 – blocks DAX1 repression of SF-1 activated StAR promoter; HEK293T StAR-luciferase reporter, SF-1/DAX-1 repression relief; inhibition, % at 6.8 µM; 370,000 compounds, 1.1% hits;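 active means inhibition above the mean over all tested compounds plus 3 SD, cut at about 3.6% in these data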;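 further: higher inhibition means more luminescence from relief of DAX-1 repression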
DAX1 inh-2 – inhibitors of human orphan nuclear receptor DAX1 (NR0B1); P51843; HEK293 Gal4-DAX1 luciferase reporter, luminescence; inhibition, % at 6.75 µM; AID 504766; 340,000 compounds, 0.99% hits;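 active means inhibition above the mean over all tested compounds plus 3 SD, cut at about 4.2% in these data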;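 further: inhibition shows as a rise in luminescence from relieved DAX1 repression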
Target sequence (P51843 207-470 limits assumed): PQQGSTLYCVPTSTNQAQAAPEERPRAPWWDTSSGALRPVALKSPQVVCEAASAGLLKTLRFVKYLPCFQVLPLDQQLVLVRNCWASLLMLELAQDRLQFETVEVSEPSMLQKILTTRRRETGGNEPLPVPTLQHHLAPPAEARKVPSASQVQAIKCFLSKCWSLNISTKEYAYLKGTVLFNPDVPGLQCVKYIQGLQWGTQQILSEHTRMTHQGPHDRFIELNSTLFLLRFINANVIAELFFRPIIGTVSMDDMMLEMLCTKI
ssDAF-12 act – activates DAF-12 receptor from parasite S. stercoralis | AID 652126 | HEK293 ssDAF-12/GRIP1 lit1-tk-luc reporter, luminescence; % of 3 µM dafachronic acid response | activation, % at 6.8 µM | 370,000 compounds, 1% hits;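 active means activation above the mean over all tested compounds plus 3 SD, cut at about 0.9% in these data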
LXRb hcDAF ctr – activates human LXR-beta, counter-screen for hcDAF-12 agonists | shares compounds with hcDAF12 agonist | HEK293 Gal4-LXR tk-luc reporter, luminescence, 24 h; normalized: DMSO 0%, positive control 100% | activation, % at 6.8 µM | 3,400 tested, under 10 active;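 active means mean percent activation of the reporter above a cutoff set as the average over tested compounds plus their standard deviation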
hcDAF12 conf – hcDAF-12 agonism, confirmation assay | shares compounds with hcDAF12 agonist | HEK293 hcDAF-12 lit1-tk-luc reporter, luminescence; % of Δ7-dafachronic acid response | activation, % at 6.8 µM | 3,400 compounds, 61% hits | AID 743032;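 active means mean activation across triplicate tests above the threshold derived from the earlier primary screen, cut at about 5.5% in these data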
Large screens that a line does not name were inactive (follow-up assays come after a bar, where shown). An excerpt weighted towards active compounds, which were near 4.1% of everything screened.

Cc1cccc(Nc2ccc([N+](=O)[O-])cc2C(=O)O)c1	none
CCOC(=O)c1cnc(-c2ccccc2)nc1N(C)C	hgDAF-12 ag 11, hcDAF12 agonist 11 | LXRb hcDAF ctr inactive | hcDAF12 conf 9.4
CCCCN(C(=O)C1CC(=O)N(Cc2ccc(C)cc2)C1)c1c(N)n(CC(C)C)c(=O)[nH]c1=O (stereo unspecified)	none
C/C(=N\Nc1nc2ccccc2s1)c1cccs1	hgDAF-12 ag 12, hcDAF12 agonist 18, ssDAF-12 act 1.4 | LXRb hcDAF ctr inactive | hcDAF12 conf 23
O=C1Nc2ccc(Br)cc2C12NNc1ccccc1O2 (stereo unspecified)	hcDAF12 agonist 6.9 | LXRb hcDAF ctr inactive | hcDAF12 conf inactive
O=C(c1cc(-c2ccc(Br)cc2)on1)N1CCOCC1	hgDAF-12 ag 13, hcDAF12 agonist 7.2 | LXRb hcDAF ctr inactive | hcDAF12 conf inactive
c1ccc2c(C3=NNC(=NC4CCCCC4)SC3)c[nH]c2c1	hcDAF12 agonist 9.3, ssDAF-12 act 1.5 | LXRb hcDAF ctr inactive | hcDAF12 conf inactive
Oc1ccccc1-c1csc(-c2ccccc2)n1	hgDAF-12 ag 20.0, hcDAF12 agonist 13.7, DAX1 inh-2 4.9, ssDAF-12 act 5.1 | LXRb hcDAF ctr inactive | hcDAF12 conf 14.6
COc1ccccc1C(=O)Nc1nnc(-c2ccc(F)cc2)s1	none
C/C(=N\Nc1nc(-c2ccccc2)cs1)c1cccs1	none
Cc1ccc2nccc(C(=O)N3CCCC(N4CCN(c5ccc(F)cc5)CC4)C3)c2c1 (stereo unspecified)	none
COc1ccc(-c2cnc(C(O)c3ccccc3)[nH]2)cc1 (stereo unspecified)	hcDAF12 agonist 6.7, DAX1 inh-1 4.3 (no result: DAX1 inh-2) | LXRb hcDAF ctr inactive | hcDAF12 conf 7.1
CCOc1cc2c3c(c1)C1(C(=O)N3C(C)(C)CC2C)C(C#N)=C(N)N2C(=C1C#N)Nc1ccccc12 (stereo unspecified)	hcDAF12 agonist 7.2 | LXRb hcDAF ctr inactive | hcDAF12 conf inactive
COc1ccncc1-c1ccc(C2=CC(=O)CC(C)(C)C2=O)cc1	none
O=C(NNC1=C(C(=O)C(F)(F)F)CCC1)c1ccc(Cl)cc1	none
Cc1c(C(=O)Nc2nc3ccccc3[nH]2)oc2c(Cl)cccc12	hcDAF12 agonist 8.7, ssDAF-12 act 1.0 | LXRb hcDAF ctr inactive | hcDAF12 conf 9.2
COc1ccc(Br)cc1/C=N/N1C(=O)CSC1=S	hcDAF12 agonist 7.1 | LXRb hcDAF ctr inactive | hcDAF12 conf inactive
O=C1C=CC(=Nc2cccc3c2C(=O)c2ccccc2-3)O1	none (no result: hgDAF-12 ag, hcDAF12 agonist, DAX1 inh-1, ssDAF-12 act)
O=C(OCc1cn([C@H]2CN(C(=O)c3cccs3)[C@@H](c3ccccc3)C[C@@H]2O)nn1)c1ccccc1	none
O=C(NCCc1ccc(Cl)cc1)c1ccc2nc[nH]c2c1	none
Cn1c(C(C#N)C(=O)c2ccco2)nc2ccccc21 (stereo unspecified)	hcDAF12 agonist 7.2 | LXRb hcDAF ctr inactive | hcDAF12 conf 9.6
CCCCc1nc2cc(C(=O)N3CCC(OC)CC3)ccc2o1	none
CN1C(=O)[C@@]2(O[C@H]3[C@H]4C=C[C@@H]([C@H]5C(=O)N(Cc6ccccc6)C(=O)[C@@H]45)N3C3=C2C(=O)CC3)c2ccccc21	none (no result: DAX1 inh-2)
Cn1ccnc1SCC(=O)c1c[nH]c2ccccc12	hcDAF12 agonist 9.3, ssDAF-12 act 3.8 | LXRb hcDAF ctr inactive | hcDAF12 conf 7.4
Cc1ccc(NC(=O)N2CCc3ccccc3C2)cc1	hcDAF12 agonist 7.4 | LXRb hcDAF ctr inactive | hcDAF12 conf 6.7
Cc1c(C(=O)Nc2ccc(N3CCOCC3)cc2)oc2ccccc12	hcDAF12 agonist 11 | LXRb hcDAF ctr inactive | hcDAF12 conf 8.6
COc1ccc(/C=C/C(=O)Nc2cc(C)on2)cc1	none
Cn1c(/C(C#N)=C(\O)c2cc(Cl)sc2Cl)nc2ccccc21	none
O=C(N[C@@H](Cc1cccnc1)C(=O)N1CCC[C@H]1C(=O)NC1CCCC1)C1CCCC1	none (no result: DAX1 inh-2)
O=C(Nc1nnc(-c2ccccc2)s1)c1ccc(F)cc1	hcDAF12 agonist 6.7 | LXRb hcDAF ctr inactive | hcDAF12 conf inactive
